Activity calls are given as the source filed them. Rule for the calls: active = hit-call score of the fitted dose curve at least 0.9, where 1 is the maximum; inactive = score below 0.9.
Columns and labels:
[1] = biological target: Transcription factor E2F1 (Homo sapiens) (UniProt Q01094); assay: ATG_E2F_CIS: Attagene CIS-FACTORIAL HepG2 Assay for human E2F Transcription Factor 1 (AID 2282935); conditions: HepG2 Attagene cis-reporter, E2F reporter RNA transcripts; actives raise or lower the signal
Transcription factor E2F1 (Homo sapiens), sequence (Q01094 whole entry, looked up): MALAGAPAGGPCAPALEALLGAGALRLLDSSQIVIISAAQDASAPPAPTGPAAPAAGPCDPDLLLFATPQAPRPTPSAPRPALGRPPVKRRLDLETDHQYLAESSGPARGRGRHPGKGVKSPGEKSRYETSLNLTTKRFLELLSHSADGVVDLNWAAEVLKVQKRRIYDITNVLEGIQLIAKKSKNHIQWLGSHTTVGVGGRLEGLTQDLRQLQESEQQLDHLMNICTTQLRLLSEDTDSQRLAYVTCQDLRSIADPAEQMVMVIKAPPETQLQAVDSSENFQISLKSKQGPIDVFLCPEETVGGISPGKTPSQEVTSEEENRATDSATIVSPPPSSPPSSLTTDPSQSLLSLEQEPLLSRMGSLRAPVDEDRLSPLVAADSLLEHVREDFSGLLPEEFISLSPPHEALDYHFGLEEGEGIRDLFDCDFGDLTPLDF
How it was run: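 Endogenous E2F1 activity read through cis-promoter reporter units transfected into HepG2. After 24 h compound treatment, reporter mRNA measured by RT-PCR, HpaI digestion and capillary electrophoresis. Bidirectional fit versus DMSO.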

[2] = ATG_E_Box_CIS: Attagene CIS-FACTORIAL HepG2 Assay for human Enhancer Box (E-box) (AID 2282936); conditions: HepG2 E-box cis-reporter transcription, actives raise or lower the signal
How it was run: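 HepG2 cells transiently transfected with multiplexed cis-element reporter units, dosed 24 h; reporter mRNA quantified by RT-PCR, 6-FAM labelling, HpaI digestion and capillary electrophoresis. E-box (USF1) signal fitted bidirectionally vs DMSO.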

[3] = ATG_M_61_CIS: Attagene CIS-FACTORIAL HepG2 Assay for M61 Transcription Factor (Internal Marker) (AID 2282937); conditions: HepG2 Attagene CIS-FACTORIAL M61 internal marker reporter; actives raise or lower the signal
How it was run: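 Background-control endpoint: HepG2 cells with cis-regulated reporter constructs, 24 h exposure, reporter mRNA detected via fluorescent primer extension and capillary electrophoresis; values from bidirectional fitting with DMSO baseline.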

[4] = ATG_EGR_CIS: Attagene CIS-FACTORIAL HepG2 Assay for human Early Growth Response 1 (EGR1) (AID 2282938); conditions: HepG2 Attagene CIS-FACTORIAL EGR reporter mRNA; actives raise or lower the signal
How it was run: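 Endpoint derived by bidirectional fitting versus DMSO vehicle. Method: cis-promoter reporter units transfected into HepG2, 24 h dosing, RNA isolation, RT-PCR with 6-FAM primer extension and HpaI digestion, then capillary electrophoresis fluorescence detection.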

[5] = ATG_M_19_CIS: Attagene CIS-FACTORIAL HepG2 Assay for M19 Transcription Factor (Internal Marker) (AID 2282939); conditions: HepG2 Attagene CIS-FACTORIAL M19 internal marker reporter; actives raise or lower the signal
How it was run: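 Chemical-treated HepG2 (24 h) with MRTU constructs; reporter transcripts detected by fluorescent RT-PCR fragment analysis on capillary electrophoresis. Internal background marker, DMSO as baseline.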

[6] = ATG_ERE_CIS: Attagene CIS-FACTORIAL HepG2 Assay for Estrogen Response Element (ERE) (AID 2282940); conditions: HepG2 ERE cis-reporter, Attagene RNA transcript; actives raise or lower the signal
How it was run: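 Human liver cells (HepG2) bearing transiently transfected, promoter-regulated reporter units were exposed 24 h. Reporter mRNA induction was detected by capillary electrophoresis of labelled RT-PCR products and fitted bidirectionally to DMSO.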

[7] = ATG_Ets_CIS: Attagene CIS-FACTORIAL HepG2 Assay for human Erythroblast Transformation Specific (ETS) (AID 2282941); conditions: HepG2 ETS cis-reporter transcription, actives raise or lower the signal
How it was run: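 HepG2 cells transiently transfected with cis-promoter reporter transcription units were dosed for 24 h; reporter mRNA was measured by RT-PCR, 6-FAM primer extension, HpaI digestion and capillary electrophoresis, with bidirectional fitting against DMSO baseline.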

[8] = biological target: Hepatocyte nuclear factor 3-beta (Homo sapiens) (UniProt Q9Y261); assay: ATG_FoxA2_CIS: Attagene CIS-FACTORIAL HepG2 Assay for human Forkhead box A2 (FOXA2) (AID 2282942); conditions: HepG2 cis-reporter transcription factor activity, 24 h; actives raise or lower the signal
Hepatocyte nuclear factor 3-beta (Homo sapiens), sequence (Q9Y261 whole entry, looked up): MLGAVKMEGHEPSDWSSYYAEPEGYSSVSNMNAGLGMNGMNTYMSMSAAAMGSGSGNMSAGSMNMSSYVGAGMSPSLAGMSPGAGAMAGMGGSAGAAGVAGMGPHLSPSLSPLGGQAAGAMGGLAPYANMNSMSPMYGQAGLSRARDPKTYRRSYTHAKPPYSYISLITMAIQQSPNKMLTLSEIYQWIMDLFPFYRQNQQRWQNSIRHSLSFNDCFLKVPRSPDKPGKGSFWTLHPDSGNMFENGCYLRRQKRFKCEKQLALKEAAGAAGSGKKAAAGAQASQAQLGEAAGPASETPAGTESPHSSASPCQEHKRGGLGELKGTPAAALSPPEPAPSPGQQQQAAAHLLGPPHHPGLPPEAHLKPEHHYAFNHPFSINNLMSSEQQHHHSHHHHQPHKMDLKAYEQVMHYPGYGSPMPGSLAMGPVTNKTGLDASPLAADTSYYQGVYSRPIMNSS
How it was run: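 Measured: reporter mRNA induction or loss in HepG2 transiently carrying multiple cis-regulated reporter units, 24 h after dosing. Quantified by RT-PCR plus capillary electrophoresis, normalised to DMSO.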

[9] = ATG_FoxO_CIS: Attagene CIS-FACTORIAL HepG2 Assay for human Forkhead box O (FoxO) (AID 2282943); conditions: HepG2 Attagene cis-reporter, FoxO element, mRNA; actives raise or lower the signal
How it was run: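 Transfected HepG2 reporter cells exposed to test chemical for 24 h; reporter RNA measured by reverse transcription, PCR and fluorescent capillary electrophoresis; curves fitted for increases and decreases against DMSO.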

[10] = ATG_GATA_CIS: Attagene CIS-FACTORIAL HepG2 Assay for human GATA Binding Protein (AID 2282944); conditions: HepG2 GATA cis-element reporter, Attagene multiplex mRNA; actives raise or lower the signal
How it was run: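 Transfected cis-reporter HepG2 cells were treated with chemicals for 24 hours. Total RNA was then converted to cDNA, amplified with reporter-specific primers and analysed by fluorescent capillary electrophoresis, using DMSO-treated wells as baseline.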

[11] = ATG_GLI_CIS: Attagene CIS-FACTORIAL HepG2 Assay for human Zinc Finger Protein GLI1 (AID 2282945); conditions: HepG2, Attagene cis-factorial reporter mRNA, GLI element; actives raise or lower the signal
How it was run: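 Transiently transfected HepG2 cells report endogenous transcription factor activity via cis-element-driven reporter units. After 24 h compound exposure, reporter mRNA was measured by RT-PCR with capillary electrophoresis; bidirectional fitting against DMSO baseline.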

[12] = ATG_GRE_CIS: Attagene CIS-FACTORIAL HepG2 Assay for human Glucocorticoid Response Elements (GRE) (AID 2282947); conditions: HepG2 GRE cis-reporter, Attagene multiplex mRNA; actives raise or lower the signal
How it was run: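 Transiently transfected HepG2 cells carrying GRE cis-reporter units (endogenous TF activity) dosed 24 h; reporter mRNA quantified by RT-PCR, 6-FAM labelling, HpaI digestion and capillary electrophoresis. Bidirectional fit versus DMSO baseline.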

[13] = ATG_ISRE_CIS: Attagene CIS-FACTORIAL HepG2 Assay for human Interferon Regulatory Factor 1 (IRF1) binding to an Interferon-Stimulated Response Element (ISRE) (AID 2282948); conditions: HepG2 ISRE cis-reporter (Attagene), mRNA transcription readout; actives raise or lower the signal
How it was run: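 HepG2 cells transiently transfected with multiplexed cis-promoter reporter units; after 24 h compound exposure, reporter mRNA quantified by RT-PCR, FAM labelling, HpaI digestion and capillary electrophoresis. Bidirectional fit versus DMSO baseline.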

[14] = ATG_M_32_CIS: Attagene CIS-FACTORIAL HepG2 Assay for M32 Transcription Factor (Internal Marker) (AID 2282949); conditions: HepG2 Attagene cis-factorial M32 reporter, mRNA; actives raise or lower the signal;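 note: background control marker of the multiplexed CIS panel rather than a real target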
How it was run: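 Fluorescent capillary electrophoresis peaks of HpaI-digested, FAM-labelled RT-PCR reporter products give the signal. Source: transiently transfected human liver HepG2 cells, 24 h after chemical dosing; bidirectional fitting against DMSO.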

[15] = ATG_M_06_CIS: Attagene CIS-FACTORIAL HepG2 Assay for M06 Transcription Factor (Internal Marker) (AID 2282950); conditions: HepG2 Attagene CIS-FACTORIAL M06 internal marker reporter; actives raise or lower the signal
How it was run: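 Cells (HepG2, transiently carrying cis-driven reporter units) receive chemical for 24 h before RNA isolation. Reporter cDNA is PCR-amplified, FAM-labelled by primer extension, HpaI-digested and sized on a capillary analyser.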

[16] = biological target: Hypoxia-inducible factor 1-alpha (Homo sapiens) (UniProt Q16665); assay: ATG_HIF1a_CIS: Attagene CIS-FACTORIAL HepG2 Assay for human Hypoxia Inducible Factor 1 (HIF1A) (AID 2282951); conditions: HepG2 Attagene cis-factorial HIF1a reporter transcription; actives raise or lower the signal
Hypoxia-inducible factor 1-alpha (Homo sapiens), sequence (Q16665 whole entry, looked up): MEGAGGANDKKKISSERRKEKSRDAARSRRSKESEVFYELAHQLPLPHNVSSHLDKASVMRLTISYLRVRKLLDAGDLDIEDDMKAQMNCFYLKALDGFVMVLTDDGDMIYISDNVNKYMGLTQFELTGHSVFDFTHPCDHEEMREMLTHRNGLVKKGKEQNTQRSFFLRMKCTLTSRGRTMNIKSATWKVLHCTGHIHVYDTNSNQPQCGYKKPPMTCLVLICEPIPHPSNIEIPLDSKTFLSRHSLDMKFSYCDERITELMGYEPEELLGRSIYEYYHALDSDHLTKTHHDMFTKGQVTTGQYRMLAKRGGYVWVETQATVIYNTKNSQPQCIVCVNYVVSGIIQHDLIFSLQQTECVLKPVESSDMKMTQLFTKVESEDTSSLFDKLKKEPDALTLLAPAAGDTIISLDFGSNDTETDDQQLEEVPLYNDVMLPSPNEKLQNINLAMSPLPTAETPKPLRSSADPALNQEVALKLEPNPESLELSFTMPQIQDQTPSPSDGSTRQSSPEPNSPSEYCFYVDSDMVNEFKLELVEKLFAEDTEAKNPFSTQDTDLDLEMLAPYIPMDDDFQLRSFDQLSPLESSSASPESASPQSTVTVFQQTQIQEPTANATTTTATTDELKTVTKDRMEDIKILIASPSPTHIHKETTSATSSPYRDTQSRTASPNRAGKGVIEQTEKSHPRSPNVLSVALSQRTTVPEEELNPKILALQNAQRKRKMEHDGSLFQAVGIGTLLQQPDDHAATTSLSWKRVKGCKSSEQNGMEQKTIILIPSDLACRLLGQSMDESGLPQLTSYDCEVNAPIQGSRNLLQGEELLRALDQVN
How it was run: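 Dosed 24 h, transfected HepG2 cells yielded total RNA whose reporter transcripts were RT-PCR-amplified and sized by capillary electrophoresis using fluorescent labelling; DMSO defined baseline, with gain and loss of signal both fitted.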

[17] = biological target: Hepatocyte nuclear factor 6 (Homo sapiens) (UniProt Q9UBC0); assay: ATG_HNF6_CIS: Attagene CIS-FACTORIAL HepG2 Assay for human Hepatocyte Nuclear Factor 6 (HNF6) (AID 2282952); conditions: HepG2 Attagene cis-factorial HNF6 reporter transcription; actives raise or lower the signal
Hepatocyte nuclear factor 6 (Homo sapiens), sequence (Q9UBC0 whole entry, looked up): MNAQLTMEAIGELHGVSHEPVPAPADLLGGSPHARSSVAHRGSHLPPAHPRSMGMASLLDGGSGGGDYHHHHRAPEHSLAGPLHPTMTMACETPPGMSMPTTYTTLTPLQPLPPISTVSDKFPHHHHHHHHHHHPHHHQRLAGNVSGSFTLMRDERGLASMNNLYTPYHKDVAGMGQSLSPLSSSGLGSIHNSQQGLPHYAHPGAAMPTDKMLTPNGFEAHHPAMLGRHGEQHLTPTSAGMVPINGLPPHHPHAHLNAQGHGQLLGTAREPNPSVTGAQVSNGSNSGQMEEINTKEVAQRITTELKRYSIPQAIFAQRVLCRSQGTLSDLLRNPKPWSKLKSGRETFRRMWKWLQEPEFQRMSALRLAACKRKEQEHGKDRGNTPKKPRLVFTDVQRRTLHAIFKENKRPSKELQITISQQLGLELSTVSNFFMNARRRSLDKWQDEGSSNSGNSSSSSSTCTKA
How it was run: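 Transiently transfected HepG2 cells expressing cis-regulated reporter transcription units were exposed to chemical for 24 h in a 24-well format. Reporter transcript abundance was determined by fluorescence capillary electrophoresis.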

[18] = biological target: Heat shock factor protein 1 (Homo sapiens) (UniProt Q00613); assay: ATG_HSE_CIS: Attagene CIS-FACTORIAL HepG2 Assay for human Heat Shock Transcription Factor 1 (HSE) (AID 2282953); conditions: HepG2 HSE cis-reporter, Attagene RNA transcription; actives raise or lower the signal
Heat shock factor protein 1 (Homo sapiens), sequence (Q00613 whole entry, looked up): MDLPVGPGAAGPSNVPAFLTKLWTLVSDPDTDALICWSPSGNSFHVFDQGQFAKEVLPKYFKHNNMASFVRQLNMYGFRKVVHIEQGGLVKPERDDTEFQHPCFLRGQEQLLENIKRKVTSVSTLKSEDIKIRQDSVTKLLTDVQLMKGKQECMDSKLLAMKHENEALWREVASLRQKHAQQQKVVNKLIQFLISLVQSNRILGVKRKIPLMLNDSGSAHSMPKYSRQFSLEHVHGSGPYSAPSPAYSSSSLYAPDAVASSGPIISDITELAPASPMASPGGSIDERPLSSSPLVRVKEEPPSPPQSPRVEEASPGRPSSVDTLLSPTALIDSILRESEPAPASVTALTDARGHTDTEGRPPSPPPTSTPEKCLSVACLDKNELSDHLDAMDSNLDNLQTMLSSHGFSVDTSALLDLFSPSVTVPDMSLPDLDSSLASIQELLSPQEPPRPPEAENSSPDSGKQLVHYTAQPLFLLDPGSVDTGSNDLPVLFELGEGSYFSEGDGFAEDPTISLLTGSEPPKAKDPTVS
How it was run: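 Liver-derived HepG2 cells carry transiently introduced multiple reporter units governed by cis promoters. Reporter RNA measured 24 h post-dose through reverse transcription, PCR amplification, fluorescent labelling and capillary electrophoresis, normalised to DMSO.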

[19] = ATG_MRE_CIS: Attagene CIS-FACTORIAL HepG2 Assay for human Metal Responsive Element (MRE) (AID 2282954); conditions: HepG2 MRE cis-reporter transcription, Attagene multiplex; actives raise or lower the signal
How it was run: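 HepG2 cells transiently transfected with cis-element-driven reporter units; mRNA measured 24 h after dosing. Reporter transcripts quantified by RT-PCR, FAM labelling, HpaI digestion and capillary electrophoresis; bidirectional fit versus DMSO.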

[20] = biological target: Bile acid receptor (Homo sapiens) (UniProt Q96RI1); assay: ATG_IR1_CIS: Attagene CIS-FACTORIAL HepG2 Assay for human Nuclear Receptor Subfamily 1 Group H Member 4 (NR1H4), IR1 submotif (AID 2282946); conditions: IR1 reporter transcription, actives raise or lower the signal
Bile acid receptor (Homo sapiens), sequence (Q96RI1 whole entry, looked up): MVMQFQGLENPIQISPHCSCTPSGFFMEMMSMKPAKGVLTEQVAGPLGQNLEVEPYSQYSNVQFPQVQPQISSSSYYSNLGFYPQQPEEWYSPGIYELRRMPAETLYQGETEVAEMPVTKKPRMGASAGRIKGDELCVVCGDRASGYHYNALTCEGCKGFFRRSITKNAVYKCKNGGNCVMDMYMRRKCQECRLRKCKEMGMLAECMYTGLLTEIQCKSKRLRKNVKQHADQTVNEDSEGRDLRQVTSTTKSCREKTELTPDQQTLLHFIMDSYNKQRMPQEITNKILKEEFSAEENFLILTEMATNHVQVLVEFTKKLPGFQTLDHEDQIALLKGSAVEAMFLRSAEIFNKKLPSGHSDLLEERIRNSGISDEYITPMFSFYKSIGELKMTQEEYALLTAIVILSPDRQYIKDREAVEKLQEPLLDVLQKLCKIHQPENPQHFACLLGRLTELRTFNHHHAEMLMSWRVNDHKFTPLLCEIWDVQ
How it was run: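 HepG2 cells transiently transfected with multiple cis-promoter-driven reporter units to measure endogenous transcription factor activity; 24 h exposure. Reporter mRNA read by RT-PCR, FAM labelling, HpaI digestion and capillary electrophoresis. Bidirectional fit versus DMSO.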

Measured: AC50

O=C(CC(=O)C(F)(F)C(F)(F)F)C(F)(F)F
not listed: [20]
inactive: all other assays above

CCCCCCCCC(F)(F)C(F)(F)C(F)(F)C(F)(F)C(F)(F)C(F)(F)F
not listed: [12] | [20]
inactive: all other assays above

CNC(=S)NC
not listed: [9] | [20]
inactive: all other assays above

Cc1ccc(S(=O)(=O)NCl)cc1
not listed: [9] | [20]
inactive: all other assays above

O=C(O)C(F)(F)C(F)(F)C(F)(F)C(F)(F)C(F)(F)C(F)(F)C(F)(F)C(F)(F)C(F)(F)C(F)(F)C(F)(F)C(F)(F)F
not listed: [9] | [12] | [20]
inactive: all other assays above

NC(=O)C(F)(F)C(F)(F)C(F)(F)C(F)(F)F
not listed: [9] | [20]
inactive: all other assays above

Nc1cc(Cl)c(N)c(Cl)c1
active: [6] 7.29 µM
not listed: [9]
inactive: all other assays above

O=C(O)C(F)(OC(F)(F)C(F)(OC(F)(F)C(F)(OC(F)(F)C(F)(F)C(F)(F)F)C(F)(F)F)C(F)(F)F)C(F)(F)F (configuration not stated)
not listed: [9] | [12]
inactive: all other assays above

FC1CC(F)(F)C(F)(F)C1(F)F (configuration not stated)
not listed: [9] | [12]
inactive: all other assays above

CS(C)(=O)=O
not listed: [9] | [20]
inactive: all other assays above

OCC(F)(F)C(F)(F)C(F)(F)F
not listed: [9] | [20]
inactive: all other assays above

COC(=O)CCC(F)(F)C(F)(F)C(F)(F)C(F)(F)F
active: [6] 6.98 µM
not listed: [9] | [12]
inactive: all other assays above

— PubChem BioAssay (EPA / NIEHS)
